Most compounds without a hit are left out; they make up all but 2.4% or so of the library.
PPC-1+TRAIL kill = kills PPC-1 cancer cells in the presence of TRAIL; PPC-1 cells + TRAIL, ATPLite viability luminescence; 0.41% of 220,000 active; cell killing (% activity), % at 4 µM or 5 µM;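 active = cell killing above 50% in the first pass at 4 µM, then a duplicate retest at 5 µM averaging 50% or more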;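 note: plate controls were cells with TRAIL plus DMSO for no effect and medium-only wells lacking cells for full effect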
C8 TRAIL sens = sensitizes caspase-8 expressing cells to TRAIL; inhibition (viability loss, TRAIL sensitization), % at 10 µM; NB7+C8 cells + TRAIL, ATPlite viability luminescence; 1% of 360,000 active;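 active = compounds causing at least 50% loss of cell viability in the single-dose screen, relative to plate controls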
HSP90 inh = HSP90 refolding inhibition in rabbit reticulocyte lysate; inhibition, % at 5.6 µM; 0.91% of 290,000 active; AID 1789; luciferase refolding luminescence, 3 h;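 active = inhibition above the screen-wide mean plus 3 SD, computed separately per campaign, cut at about 16% in these data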;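 note: 0% = DMSO wells and 100% = 60 µM geldanamycin wells; inhibitors lower the luminescence because luciferase stays unfolded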
STAT3 blocker = STAT3 signaling inhibition; U3A cells, IL-6 STAT3-luciferase reporter, luminescence; host cell line lacks STAT1; inhibition, % at 5.5 µM; 0.89% of 190,000 active;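 active = inhibition above the mean inhibition across all screened compounds plus 3 SD, cut at about 44% in these data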;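 note: 0% = DMSO only wells and 100% = 100 µM nifuroxazide control wells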
STAT1 inh = reduces IFN-gamma driven STAT1 reporter signal. NIH 3T3 STAT1-luciferase reporter, luminescence. inhibition, % at 5.5 µM. 0.35% of 200,000 active. AID 920;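 active = inhibition above a set limit, the mean inhibition across all tested compounds plus 3 SD, cut at about 34% in these data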;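 note: 0% = IFN-gamma with DMSO and 100% = IFN-gamma with 300 µM nifuroxazide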
HSF1 inh = HSF1 inhibition. activity change, negative = inhibition, % at 7.5 µM (by protocol). 0.77% of 300,000 active. NIH3T3-HGL HSE-luciferase, MG132-induced, luminescence 8 h; stronger effect = lower value;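 active = more than half of replicate wells show activity change below -50%, luminescence cut by over half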;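 note: luciferase reports HSF-1 transcriptional activity via heat shock element; 0% = median of DMSO wells and -100% = zero luminescence signal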
An asterisk follows results filed as active; nt = no result given; ! = not active in a repeat.

SMILES	PPC-1+TRAIL kill	C8 TRAIL sens	HSP90 inh	STAT3 blocker	STAT1 inh	HSF1 inh
COc1ccc(OC)c(N=Nc2c(O)c3ccccc3[nH]c2=O)c1	nt	18	nt	nt	nt	nt
O=C1[C@H]2[C@@H](/C=C/c3ccccc3)N3C(=O)CN(CC4CC4)C(=O)[C@@]3(Cc3ccccc3)[C@H]2C(=O)N1c1ccccc1	nt	55*	-2	nt	nt	-3
OC(c1cc(F)cc(Cl)c1)c1ncc(-c2cccc(C(F)(F)F)c2)[nH]1 (centres undefined)	nt	0	nt	nt	nt	nt
Cc1c(P(=S)(c2ccccc2)c2ccccc2)[n+]2ccccc2n1CCc1ccccc1	nt	53*	nt	nt	nt	nt
O=C(/C=C/c1ccccc1Cl)c1ccc(O)cc1	9	28	0	nt	nt	18
Cc1ccc(-c2ccc(=O)n(CCC(=O)NCCN3CCCCC3C)n2)cc1 (centres undefined)	14	-1	2	0	-1	-75*
CC(C)n1c(CN(C)c2ccccc2)nc2ccccc21	nt	9	-1	nt	nt	3
Cc1ccc(Nc2nc(N)nc(CN3CCCCCC3)n2)c(C)c1	5	-1	8	16	3	-8
CNC(=O)OC1CC2CC1[C@H]1CCCCN1C2=O (some centres undefined)	nt	0	nt	nt	nt	nt
CC(=O)c1cccc(N/C=C\C(=O)c2ccc(C)cc2)c1	62*	52*	2	26	-90	-1
COC1=CC(=O)c2nc(Cl)ccc2C1=O	nt	95*	nt	nt	nt	nt
CN(Cc1ccccc1)C(=O)c1ccc(Nc2nc(C(N)Cc3ccccc3)cs2)nc1 (centres undefined)	nt	17	nt	nt	nt	nt
COc1ccc(Cn2c(SCc3cc(C)ccc3C)nc3cc(OC)c(OC)cc3c2=N)cc1	18	92*	15	26	-3	11
CCOC(=O)N(C)C[C@@H]1OCc2cnnn2CCCC(=O)N([C@H](C)CO)C[C@H]1C	nt	2	nt	nt	nt	nt
CSc1ccc(CN2CCC2(C)C(=O)Nc2cccc(Oc3ccccc3)c2)cc1 (centres undefined)	nt	5	nt	nt	nt	nt
COc1cc(/C=C(\C#N)C(=O)N2CCOCC2)ccc1OCc1ccccc1	10	-13	2	25	-12	15
CCc1cc2c(COC(=O)CCNS(=O)(=O)c3cccc(C(F)(F)F)c3)cc(=O)oc2cc1O	nt	54*	nt	nt	nt	nt
Cc1cccc(C)c1-n1nnnc1C(c1ccnc2ccccc12)N(CCN(C)C)Cc1ccccc1 (centres undefined)	nt	8	nt	nt	nt	nt
CC(C)c1ccc(/C=c2\sc3n(c2=O)C(N)=C(C#N)C(c2ccc(C(C)C)cc2)C=3C(N)=O)cc1 (centres undefined)	nt	63*	nt	nt	nt	nt
C=CCn1c(C)cc(C(=O)CN2C(=O)c3ccccc3S2(=O)=O)c1C	nt	83*	nt	nt	nt	nt
Cc1cccc2sc(NNC(=O)c3ccc(S(=O)(=O)N4CCCC(C)C4)cc3)nc12 (centres undefined)	12	67*	8	-30	15	-11
OC[C@@H]1CN(Cc2ccc(F)cc2)C[C@H](n2cnc3c(N4CCOCC4)ncnc32)O1	nt	0	nt	nt	nt	nt
C/C(=N\NC(=O)c1cc2ccccc2cc1O)c1ccccn1	nt	58*	4	nt	nt	4
COc1ccc(CCNC(=O)C2CCCN(S(=O)(=O)c3ccc(F)cc3)C2)cc1OC (centres undefined)	nt	-14	-6	nt	nt	-57*
CCn1c(C)cs/c1=N\S(=O)(=O)c1ccccc1	nt	-18	nt	nt	nt	3
SMILES	PPC-1+TRAIL kill	C8 TRAIL sens	HSP90 inh	STAT3 blocker	STAT1 inh	HSF1 inh
Oc1ccc(-c2csc(NCc3ccco3)n2)cc1	0	5	-3	9	-16	2
CCSc1nc(-c2ccc(OC)cc2)cc(-c2ccccc2)c1C#N	6	0	3	13	10	-6
CCOC(=O)C1(C)CCCN(C(=O)COc2ccccc2)C1 (centres undefined)	nt	-3	nt	nt	nt	nt
Cc1cccc(-n2ncc3c(NC(C)C)ncnc32)c1	31	66*	-1	13	-52	12
O=C(c1ccc2c(=O)n(Cc3ccccc3)c(=S)[nH]c2c1)N1CCOCC1	nt	14	-2	nt	nt	-87*
CC(=O)Nc1nc2ccccc2n1CCOc1ccccc1	42	52*	7	17	2	2
CCOc1cccc2cc(-c3nnc(NCc4ccco4)s3)c(=O)oc12	14	55*	4	20	1	6
C[C@@H]1CN([C@@H](C)CO)C(=O)CCCn2nncc2CO[C@@H]1CN(C)C(=O)Nc1cccc(Oc2ccccn2)c1	nt	-1	nt	nt	nt	nt
Cc1cccc(N(C(=O)c2ccco2)C(C(=O)NC2CCCC2)c2cccnc2)c1C (centres undefined)	nt	-11	3	nt	nt	-79*
COc1ccc(CC(NC(C)=O)C(=O)NC2CCN(S(=O)(=O)c3ccccc3)CC2)c(OC)c1 (centres undefined)	nt	6	17*	nt	nt	7
COc1ccc(NC(=O)/C(Cl)=C(/Cl)S(=O)(=O)Cc2ccccc2)cn1	27	24	5	-9	-137	-76*
CCOc1ccc(S(=O)(=O)N(C)c2ccc(OCC(=O)NCCc3ccc(OC)cc3)cc2)cc1	-9	-10	0	nt	nt	-53*
CCCCC[C@@H]1C=C(C(=O)O)[C@H](c2ccc(Br)cc2)N1S(=O)(=O)c1ccc(C)cc1	nt	-4	nt	nt	nt	nt
Oc1ccccc1C1=NN(c2ccccc2)C(c2ccc(F)cc2)C1 (centres undefined)	nt	21	-5	nt	nt	3
CC(=O)Nc1ccc(NC(=O)COC(=O)c2cc(S(=O)(=O)N(C)C)ccc2N2CCCC2)cc1	nt	0	nt	nt	nt	1
CCN1CCN(Cc2ccc(NC(=O)c3ccc(C)c(/C=C/c4cnc(Nc5cc(N6CCNCC6)nc(C)n5)cn4)c3)cc2C(F)(F)F)CC1	nt	63*!	-5	nt	nt	-34
Cc1ccc(OCCC(=O)OCC(=O)Nc2ccc(N3CCOCC3)cc2)cc1	nt	17	nt	nt	nt	-61*
CCCNC(=O)c1ccc2c(=O)c(O)c(-c3cccc(Br)c3)[nH]c2c1	35	12	nt	nt	nt	-52*
COCCNc1nc(-c2ccc(OC)cc2C)c2sc(-c3ccccc3)cc2n1	nt	13	nt	nt	nt	nt
O=C(CCCCCCN1C(=O)c2ccccc2C1=O)N1CCC(c2ccccc2)C1 (centres undefined)	28	15	1	14	-1	-64*
COc1ccc(C(=O)N2CCCC(c3cc(C(=O)NCc4ccc(F)cc4)no3)C2)cc1 (centres undefined)	nt	22	nt	nt	nt	nt
Cc1cccc(NCc2ccc(O)c3ncccc23)c1C	11	-2	2	-2	3	-63*
Oc1ccc(C(=Nc2ccccc2)c2ccccc2)c(O)c1	nt	8	nt	nt	nt	nt
COc1ccc(C(O)c2ncc(-c3ccccc3)[nH]2)cc1F (centres undefined)	nt	-8	nt	nt	nt	nt
CC1CCCN(C(=O)C2(NC(=O)Nc3cccc(F)c3)CCCCC2)C1 (centres undefined)	-5	3	-9	8	0	-86*
